# From PubChem
# MRP reversal: reversal of MRP1-mediated doxorubicin resistance, primary screen, H69AR cells, doxorubicin co-treatment; H69AR cells + 2 uM doxorubicin, CellTiter-Glo, 72 h; differential viability (reversal), % at 10 µM; 85,000 tested, 0.04% active;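 active = viability drop by adding the cancer drug above about 55%, with treated viability meeting a 40% cutoff, limit read from the data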;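 note: viability without doxorubicin minus viability with 2 µM doxorubicin for each compound; larger differential means the compound sensitizes cells more to doxorubicin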
# ERb SRC1 inh: inhibitors of ERβ-SRC1 coactivator interaction, primary screen, biochemical, TR-FRET, ERβ LBD, SRC-1 peptide | Estrogen receptor beta (Homo sapiens), Q92731 | TR-FRET ER-beta LBD / SRC1-Cy5 peptide binding; receptor agonist-loaded with 1 µM estradiol | inhibition, % at 25.6 µM | 86,000 tested, 1.3% active;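 active = compounds whose percent inhibition of the receptor-coactivator binding signal exceeds about 50% in the single-dose screen, limit read from the data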;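 note: 0% = receptor plus peptide wells without compound and 100% = peptide-only wells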
# ERa coact inh: ERα–SRC-1 coactivator interaction inhibitors, primary screen, biochemical, TR-FRET, ERα LBD, estradiol-bound. TR-FRET ER-alpha LBD / SRC-1 peptide. inhibition, % at 25.6 µM. Estrogen receptor (Homo sapiens), P03372. AID 629, 2007. 86,000 tested, 1.7% active; in the data active = inhibition above about 50%;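 note: 0% = receptor plus peptide control and 100% = peptide only without receptor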
# Smad3 inh: Smad3/FoxH1 peptide binding inhibitors, primary screen, biochemical, TR-FRET; TR-FRET Smad3/Dy647-FoxH1 peptide binding, europium anti-His; inhibition, % at 25 µM; 88,000 tested, 0.29% active;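 active = compounds that reduce the energy-transfer binding signal between the protein and its labelled peptide by more than half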;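 note: 0% = Smad3 plus labelled peptide maximal FRET and 100% = peptide-only background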
# Target sequence (P84022 whole entry, looked up): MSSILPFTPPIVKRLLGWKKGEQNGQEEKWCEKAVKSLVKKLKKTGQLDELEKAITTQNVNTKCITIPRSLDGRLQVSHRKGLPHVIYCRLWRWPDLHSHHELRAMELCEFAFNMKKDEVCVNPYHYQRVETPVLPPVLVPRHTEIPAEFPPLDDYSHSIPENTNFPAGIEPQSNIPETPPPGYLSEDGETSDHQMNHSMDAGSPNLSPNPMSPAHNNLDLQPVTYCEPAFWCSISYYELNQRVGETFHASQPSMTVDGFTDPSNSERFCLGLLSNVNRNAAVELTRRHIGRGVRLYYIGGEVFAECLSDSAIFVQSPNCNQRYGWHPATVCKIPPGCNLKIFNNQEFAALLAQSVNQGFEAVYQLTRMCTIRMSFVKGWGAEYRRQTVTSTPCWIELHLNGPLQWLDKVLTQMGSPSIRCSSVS
# ERa SRC1 pot: enhancers of ERα–SRC-1 coactivator binding, primary screen, biochemical, TR-FRET, ERα LBD, low estradiol. Estrogen receptor (Homo sapiens), P03372. TR-FRET ERalpha-LBD/SRC-Cy5 coactivator binding, 2 h; 100 = basal binding, no effect. coactivator binding (% of control), % at 25.6 µM. 86,000 tested, 1.3% active. AID 639, 2007; in the data active = activity above about 200%;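 note: binding measured in presence of low estradiol as agonist stimulus; 0% = peptide alone without receptor and 100% = receptor with peptide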
# MRP-1 activ: H69AR viability gain despite doxorubicin, primary screen, MRP-1 activator project, H69AR cells, CellTiter-Glo; viability rescue; viability increase, % at 10 µM; 140,000 tested, 0.61% active; AID 799, 2007;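 active = viability gain under doxorubicin at or above a set limit, the compound median plus 3 SD, cut at about 4.7% in these data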;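 note: MRP-1 overexpressing cells given doxorubicin 25 µM after compound pretreatment; 18-22 h compound pretreatment then 72 h with doxorubicin before readout; 0% = doxorubicin-only wells and 100% = vehicle-treated cells without doxorubicin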
# Starred values were filed as active, the others as inactive; / = not tested or not shown; [ ] = dose if it differs, or a comment. Compounds with a hit are over-represented: about 2.8% of the library has one in this group of screens.
SMILES,MRP reversal,ERb SRC1 inh,ERa coact inh,Smad3 inh,ERa SRC1 pot,MRP-1 activ
Cc1cccc(C)c1NC(=O)CSc1nnc(-c2ccco2)c(-c2ccco2)n1,-10.8,83.2*[fluorescence artefact?],84.1*[fluorescence artefact?],-3.6,11.1,-2.3
COc1ccc(-c2cc([C@H](O)[C@@H]3CCCCN3)c3ccccc3n2)cc1,/,/,/,12.5,/,/
COc1ccccc1CN(Cc1nc2ccccc2c(=O)[nH]1)S(=O)(=O)c1ccc2ccccc2c1,-9.4,19.7,24.7,0.4,279.6*,-3.6
NC(N)=N/N=C/c1ccc(O)c(C(=O)O)c1,/,/,/,18.2,/,/
CCCCn1ccnc1C(=O)c1ccc(S(=O)(=O)N(CCOC)CCOC)cc1,/,/,/,/,/,-2.8
N[C@@](CCc1ccccc1)(C(=O)O)c1ccccc1,/,/,/,3.0,/,/
Fc1ccc(CSc2nnc(Cc3sc(-c4ccccc4)nc3-c3ccccc3)o2)cc1,7.8,-9.2,-19.8,-4.9,274.1*[fluorescence artefact?],2.1
CCC(=O)Oc1ccc(C(CC)C(CC)c2ccc(OC(=O)CC)cc2)cc1 (stereo not given),-13.3,-1.8,-2.4,8.2,576.5*,0.0
Cc1cc(NC(=O)c2cc(C(C)C)on2)nn1Cc1ccc(Cl)cc1,-8.4,17.9,12.4,-14.4,88.0,6.7*
O=C(Nc1ccc(O)cc1)c1ccc(C(=O)c2ccccc2)o1,13.6,-4.1,0.0,-1.5,141.9,-4.5
CCOC(=O)c1cnn(-c2nc(SC)nc3sc4c(c23)CCC4)c1N,4.5,60.2*,74.8*[fluorescence artefact?],13.6,61.5,-0.9
COc1ccc(C2CC(=O)Nc3ccccc3S2(=O)=O)cc1OC (stereo not given),13.9,50.2*,32.4,2.3,54.5,0.2
C/C(=N/NC(=O)CCCOc1ccc(Cl)cc1Cl)c1ccc(C)o1,/,/,/,/,/,-1.7
O=C(N/N=C/c1ccc(O)c(O)c1O)/C(=C/c1ccc([N+](=O)[O-])cc1)NC(=O)c1ccccc1,-11.6,71.0*[fluorescence artefact?],89.0*[fluorescence artefact?],3.1,42.6,-0.1
N#CCC(=O)N/N=C/c1ccc(Sc2nc3ccccc3s2)o1,/,/,/,/,/,0.1
CSc1ccccc1C(=O)Nc1nccs1,5.5,-0.9,75.6*[fluorescence artefact?],14.3,121.4,-0.2
Cc1cc(S(=O)(=O)N(Cc2ccc(F)cc2)CC2CCCO2)ccc1-n1cnnn1 (stereo not given),-2.0,62.9*,-0.6,2.6,120.2,-3.6
O=C(CN1C(=O)c2ccccc2C1=O)[C@@H](O)CN1C(=O)c2ccccc2C1=O,/,/,/,-4.1,/,/
Cc1csc(NC(=O)c2cc3c(C)nn(Cc4ccccc4Cl)c3s2)n1,/,/,/,/,/,5.0*
O=C(O)CSc1nnc(-c2cccs2)n1-c1ccc(Cl)cc1,8.7,2.8,22.0,-0.9,99.4,-0.8
O=C(Cn1cnc2c(oc3ccccc32)c1=O)N1CCCc2ccccc21,-11.8,-6.5,0.3,5.1,117.6,-1.0
Clc1ccccc1C(Nc1cnccn1)Nc1cnccn1,/,/,/,34.7,/,/
Cc1cc2n(n1)C(c1ccccc1)CC(c1ccc(Br)cc1)=N2 (stereo not given),/,/,/,/,/,5.5*
Brc1ccc(-c2nnc3n2CCCCC3)cc1,0.2,-2.1,16.8,3.8,99.5,0.1
O=C(COC(=O)c1cc(S(=O)(=O)N2CCc3ccccc3C2)ccc1Cl)NCc1ccco1,-14.8,13.7,34.6,14.7,148.3,-0.1
CCCc1cc(=O)[nH]c(/N=C(/NC(=O)C(C)N2C(=O)c3ccccc3C2=O)Nc2ccccc2)n1 (stereo not given),-1.1,-6.2,-27.0,52.6*,98.3,-0.9
[O-]/N=C1/C(=[OH+])Nc2ccccc21.[O-]Nc1c([O+]=[Cu])[nH]c2ccccc12,/,/,/,9.8,/,/
